This passage reports Potency results from PubChem BioAssay (Tox21).

Test [1] is described as follows: Nuclear factor erythroid 2-related factor 2/antioxidant responsive element (Nrf2/ARE) small molecule agonists: qHTS cell viability counter screen in human keratinocytes (AID 1919968; active = well fitted curve in the direction sought with a large enough effect in the repeat runs; an effect the other way counts as inactive or inconclusive; also: nearly all actives have a fitted effect of over 55% in size). A digest of the protocol:
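Measured as CellTiter-Fluor fluorescence, this readout tracks cytotoxicity in the same wells as the ARE-luciferase screen. HaCaT reporter cells (1,500/well) received compounds after a 5 h pre-incubation and were exposed for 23 h.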
(In general: In qHTS, concentration-response curves come from the screen itself.)

Test [2] can be described thus: Nuclear factor erythroid 2-related factor 2/antioxidant responsive element (Nrf2/ARE) small molecule agonists: luciferase reporter gene qHTS assay in human keratinocytes (AID 1919969). Also: nearly all actives have a fitted effect of over 35% in size. Also: potency is read from the fitted curve at half-maximal effect.
Test [3] deals with Gonadotropin-releasing hormone receptor (Homo sapiens) (UniProt P30968). As to the kind of experiment: Human gonadotropin-releasing hormone receptor (GnRHR) small molecule agonists, calcium flux assay in GnRHR-HEK293 cells (AID 1920063). Also: nearly all actives have a fitted effect of over 35% in size. In a few lines: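 Fluorescence kinetics (480 nm excitation, 540 nm emission; 3 min, 1 s steps) report calcium mobilisation in human GnRHR-HEK293 cells in agonist mode. Dye incubation: 1 h, 37 C.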
Background: Calcium assays in cells follow changes in intracellular calcium, usually with a dye or a luminescent sensor.

Test [4] concerns the target KiSS-1 receptor (Homo sapiens) (UniProt Q969F8). The experiment in a line: Human kisspeptin (KISS1R) small molecule agonists, calcium flux assay in KISS1R-HEK293 cells (AID 1920064; active = well fitted curve in the direction sought with a large enough effect in the repeat runs; an effect the other way counts as inactive or inconclusive). In a few lines: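 Measures KISS1R agonism through calcium-sensitive dye fluorescence in stably transfected HEK293 cells, read for 3 min after pin-tool compound delivery; 15-point titrations in triplicate.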

The nature of test [5]: G protein-coupled receptor (GPCR) small molecule agonists, calcium flux assay: HEK293 wild type cell line counter screen (AID 1920065). In a few lines: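 Readout: fluorescence at 480 nm excitation/540 nm emission, sampled at 1 s intervals for 3 min. Cells had been cultured 18 h, then dye-loaded 1 h at 37 C before compound or ATP addition.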
The nature of test [6]: p53 small molecule agonists, cell-based qHTS assay with human liver microsomes (AID 1963577). Also: potency is read from the fitted curve at half-maximal effect.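 As to activation: p53 response element beta-lactamase reporter cells with liver microsomes plus NADPH.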 In a few lines:
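Metabolically competent format: test substances, human liver microsomes and NADPH (both 0.5 mg/mL final) incubated with p53RE-bla cells 16 h at 37 C. Beta-lactamase reporter signal then quantified by fluorescence.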

Test [7] in a line: p53 small molecule agonists, cell-based qHTS assay with rat liver microsomes (AID 1963578). Also: potency is read from the fitted curve at half-maximal effect. In a few lines:
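Each plate received p53RE-bla cells, then compound, then rat liver microsomes and NADPH (both 0.5 mg/mL final). Plates were held 16 h at 37 C, and beta-lactamase activity was detected with LiveBLAzer over 2 h.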

Test [8] can be described thus: p53 small molecule agonists, cell-based qHTS assay with human liver microsomes: qHTS cell viability counter screen (AID 1963579). Also: nearly all actives have a fitted effect of over 45% in size. A digest of the protocol:
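Tox21 library compounds, delivered from DMSO stocks, were tested on p53RE-bla cells together with 0.5 mg/mL human liver microsomes and 0.5 mg/mL NADPH (final) over 16 h at 37 C; CellTiter-Glo luminescence served as the cytotoxicity measure.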

The nature of test [9]: p53 small molecule agonists, cell-based qHTS assay: qHTS cell viability counter screen (AID 1963581). Also: nearly all actives have a fitted effect of over 45% in size. A digest of the protocol: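 In the same plates used for the p53 bla reporter, HCT-116 cells given compounds for 16 h at 37 C received CellTiter-Glo; luminescence was recorded 30 min later at room temperature.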
For test [10], the target named is 5-hydroxytryptamine receptor 2A (Homo sapiens) (UniProt P28223). As to the kind of experiment: 5-hydroxytryptamine receptor 2A (HTR2A) small molecule antagonists, cell-based qHTS assay (AID 1963586). Also: nearly all actives have a fitted effect of over 45% in size. Also: potency is read from the fitted curve at half-maximal effect. In a few lines: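 Antagonist-mode intracellular calcium assay: DOI (4 nM) added after 5 min compound pre-incubation at room temperature to dye-loaded HTR2A-CHO cells. Fluorescence followed for 3 min, sampled every second.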

The target is the same in test [11]. As to the kind of experiment: 5-hydroxytryptamine receptor 2A (HTR2A) small molecule agonists, cell-based qHTS assay (AID 1963587). Also: nearly all actives have a fitted effect of over 30% in size. Also: potency is read from the fitted curve at half-maximal effect. A digest of the protocol:
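CHO cells stably expressing human HTR2A, plated 18 h, loaded with calcium dye 1 h at 37 C. Agonist mode: compounds added and intracellular calcium fluorescence recorded kinetically for 2 min at 1 sec intervals.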

The target in test [12] is Muscarinic acetylcholine receptor M1 (Homo sapiens) (UniProt P11229). As to the kind of experiment: Cholinergic receptor muscarinic 1 (CHRM1) small molecule antagonists, cell-based qHTS assay (AID 1963588). Also: nearly all actives have a fitted effect of over 40% in size. Also: potency is read from the fitted curve at half-maximal effect. A digest of the protocol: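 CHRM1-CHO calcium-flux assay, antagonist mode. Cells were seeded 18 h, dye-loaded 1 h at 37 C and given compound for 5 min at RT, then acetylcholine was added at 50nM. FDSS fluorescence was read 3 min; 15 concentrations, three runs.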

Test [13] shares this target. The experiment in a line: Cholinergic receptor muscarinic 1 (CHRM1) small molecule agonists, cell-based qHTS assay (AID 1963589). Also: nearly all actives have a fitted effect of over 35% in size. A digest of the protocol:
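Each compound was tested at 15 concentrations across three independent runs on dye-loaded CHO cells stably expressing human CHRM1, reading intracellular calcium fluorescence kinetically at 1 sec intervals.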

Test [14] addresses Beta-2 adrenergic receptor (Homo sapiens) (UniProt P07550). The experiment in a line: Adrenergic beta2 receptor (ADRB2) small molecule antagonists, cell-based qHTS assay (AID 1963592). Also: series mostly up to about 92 µM; nearly all actives have a fitted effect of over 50% in size. A digest of the protocol:
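Cells (CHO, stable ADRB2 overexpression) incubated 18-20hr at 37C; compounds added from DMSO; agonist mix (1nM isoproterenol, 100uM IBMX, 25uM Ro-20-1724) added; 0.5hr RT; d2-cAMP and anti-cAMP-cryptate added; 1hr RT; 665/615 nm read.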

The target in test [15] is D(2) dopamine receptor (Homo sapiens) (UniProt P14416). The experiment in a line: Dopamine D2 receptor (DRD2) small molecule agonists, cell-based qHTS assay (AID 1963594). Also: nearly all actives have a fitted effect of over 35% in size. Also: potency is read from the fitted curve at half-maximal effect. A digest of the protocol:
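HEK293 cells stably expressing human DRD2, pre-treated with PDE inhibitor Ro20-1724 (0.1 mM final) and compound 10 min at room temperature, then stimulated with NKH477 (200nM […]) for 30 min. cAMP read by HTRF (665/620 nm).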

Test [16] has the same target. The experiment in a line: Dopamine D2 receptor (DRD2) small molecule antagonists, cell-based qHTS assay (AID 1963595; active = well fitted inhibition curve with a large enough effect in the signal ratio in the repeat runs, with a control signal flat; the % refers to the signal ratio). In a few lines:
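Antagonism was scored as restored cAMP in HEK293-DRD2 cells. These cells were stimulated with 200 nM NKH477 and 12 nM quinpirole for 30 min at room temperature, in the presence of 0.1 mM Ro20-1724.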

The nature of test [17]: p53 small molecule agonists, cell-based qHTS assay (AID 1963582; active = well fitted activation curve with a large enough effect in the signal ratio in the repeat runs, not every such curve was filed as active; the % refers to the signal ratio). In a few lines: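 Compounds are pin-transferred in DMSO onto p53RE-bla cells and incubated 16 h at 37 C. The B/G FRET beta-lactamase substrate is then applied for 2 h at RT and fluorescence recorded.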
Test [18] can be described thus: cAMP Responsive Elements (CRE) small molecule agonists, cell-based qHTS assay (AID 1963590). In a few lines: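 Cell line: CRE-bla HEK 293T; medium DMEM/10% dialyzed FBS/0.1 mM NEAA/1 mM pyruvate/25 mM HEPES; 3 h compound exposure; beta-lactamase FRET readout after 2 h substrate loading at RT.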
The nature of test [19]: cAMP Responsive Elements (CRE) small molecule antagonists, cell-based qHTS assay (AID 1963591; active = well fitted inhibition curve with a large enough effect in the signal ratio in the repeat runs, not every such curve was filed as active; the % refers to the signal ratio). A digest of the protocol:
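Inhibition of NKH477-driven (0.25 uM final) CRE-beta-lactamase signal in HEK293T cells, 3 h compound exposure at 37 °C, detected by FRET substrate fluorescence.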

Test [20] has as its target Beta-2 adrenergic receptor (Homo sapiens) (UniProt P07550). As to the kind of experiment: Adrenergic beta2 receptor (ADRB2) small molecule agonists, cell-based qHTS assay (AID 1963593).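 Also: CHO cells stably overexpressing human ADRB2.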 In a few lines:
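CHO cells stably over-expressing ADRB2 were plated overnight at 37C, then dosed with compounds plus a stimulation mix containing 100uM IBMX and 25uM Ro-20-1724 for 0.5hr at room temperature. cAMP was measured by HTRF competition, 1hr.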

“And” between values parts separate entries of the source, which are not always exact repeats. Equal values may be shown once. Records with an inconclusive call do not appear. A structure can be active in one record and inactive in another. The source made the active and inactive calls. Unless noted, calls follow the shape of the full dose curve.

Sequence of Muscarinic acetylcholine receptor M1 (Homo sapiens) (P11229 whole entry, looked up): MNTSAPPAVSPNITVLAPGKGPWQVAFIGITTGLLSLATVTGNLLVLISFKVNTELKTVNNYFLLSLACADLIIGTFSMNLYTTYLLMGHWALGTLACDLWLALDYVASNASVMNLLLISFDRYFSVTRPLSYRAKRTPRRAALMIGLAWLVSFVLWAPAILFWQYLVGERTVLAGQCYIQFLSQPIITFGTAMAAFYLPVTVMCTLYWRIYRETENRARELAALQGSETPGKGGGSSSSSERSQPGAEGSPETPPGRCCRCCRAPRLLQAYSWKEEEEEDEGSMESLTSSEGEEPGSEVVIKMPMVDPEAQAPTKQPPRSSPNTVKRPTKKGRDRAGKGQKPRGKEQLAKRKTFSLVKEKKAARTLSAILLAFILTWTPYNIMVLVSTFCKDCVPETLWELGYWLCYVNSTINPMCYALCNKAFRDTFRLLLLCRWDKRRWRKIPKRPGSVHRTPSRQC
Sequence of Beta-2 adrenergic receptor (Homo sapiens) (P07550 whole entry, looked up): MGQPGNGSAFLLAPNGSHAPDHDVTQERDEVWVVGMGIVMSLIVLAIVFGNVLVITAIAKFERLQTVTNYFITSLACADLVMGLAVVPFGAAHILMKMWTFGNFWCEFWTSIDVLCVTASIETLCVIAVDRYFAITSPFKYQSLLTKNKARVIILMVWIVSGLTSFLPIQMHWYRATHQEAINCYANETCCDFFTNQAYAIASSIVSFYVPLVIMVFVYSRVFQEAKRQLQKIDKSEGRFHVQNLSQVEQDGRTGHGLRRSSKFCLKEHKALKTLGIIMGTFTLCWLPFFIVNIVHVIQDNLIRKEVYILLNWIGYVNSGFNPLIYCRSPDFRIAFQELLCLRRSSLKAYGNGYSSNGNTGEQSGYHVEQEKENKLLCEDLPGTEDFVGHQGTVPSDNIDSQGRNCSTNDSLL
Sequence of KiSS-1 receptor (Homo sapiens) (Q969F8 whole entry, looked up): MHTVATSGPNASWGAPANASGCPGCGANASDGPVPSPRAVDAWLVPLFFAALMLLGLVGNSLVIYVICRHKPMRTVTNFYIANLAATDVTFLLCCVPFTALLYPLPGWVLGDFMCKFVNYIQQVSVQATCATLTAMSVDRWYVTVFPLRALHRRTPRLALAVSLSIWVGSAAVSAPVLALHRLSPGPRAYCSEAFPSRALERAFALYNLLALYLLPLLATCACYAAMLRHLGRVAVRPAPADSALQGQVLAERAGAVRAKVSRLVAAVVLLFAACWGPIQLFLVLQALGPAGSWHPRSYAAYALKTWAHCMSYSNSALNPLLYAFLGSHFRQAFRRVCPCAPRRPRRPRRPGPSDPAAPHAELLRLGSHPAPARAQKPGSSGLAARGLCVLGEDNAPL
Sequence of Gonadotropin-releasing hormone receptor (Homo sapiens) (P30968 whole entry, looked up): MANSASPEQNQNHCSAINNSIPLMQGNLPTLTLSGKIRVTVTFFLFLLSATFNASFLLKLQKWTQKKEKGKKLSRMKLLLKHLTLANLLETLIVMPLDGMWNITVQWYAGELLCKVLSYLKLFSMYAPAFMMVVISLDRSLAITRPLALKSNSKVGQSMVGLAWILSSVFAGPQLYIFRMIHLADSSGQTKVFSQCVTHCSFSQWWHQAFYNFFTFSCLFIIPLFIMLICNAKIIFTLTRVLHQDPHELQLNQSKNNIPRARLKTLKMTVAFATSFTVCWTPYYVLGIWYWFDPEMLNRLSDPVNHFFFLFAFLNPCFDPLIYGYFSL
Sequence of D(2) dopamine receptor (Homo sapiens) (P14416 whole entry, looked up): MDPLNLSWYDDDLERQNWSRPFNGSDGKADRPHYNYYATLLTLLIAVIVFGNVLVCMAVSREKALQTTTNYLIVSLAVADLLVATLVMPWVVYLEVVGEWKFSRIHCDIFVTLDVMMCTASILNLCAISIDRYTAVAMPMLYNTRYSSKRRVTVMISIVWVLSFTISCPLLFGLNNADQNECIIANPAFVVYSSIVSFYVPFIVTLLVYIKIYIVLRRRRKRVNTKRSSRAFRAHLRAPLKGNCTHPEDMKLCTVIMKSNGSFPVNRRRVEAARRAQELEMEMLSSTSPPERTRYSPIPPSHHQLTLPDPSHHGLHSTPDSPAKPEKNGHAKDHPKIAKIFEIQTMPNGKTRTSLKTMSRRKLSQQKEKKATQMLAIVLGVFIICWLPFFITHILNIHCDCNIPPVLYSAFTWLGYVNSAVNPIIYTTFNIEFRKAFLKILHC
Sequence of 5-hydroxytryptamine receptor 2A (Homo sapiens) (P28223 whole entry, looked up): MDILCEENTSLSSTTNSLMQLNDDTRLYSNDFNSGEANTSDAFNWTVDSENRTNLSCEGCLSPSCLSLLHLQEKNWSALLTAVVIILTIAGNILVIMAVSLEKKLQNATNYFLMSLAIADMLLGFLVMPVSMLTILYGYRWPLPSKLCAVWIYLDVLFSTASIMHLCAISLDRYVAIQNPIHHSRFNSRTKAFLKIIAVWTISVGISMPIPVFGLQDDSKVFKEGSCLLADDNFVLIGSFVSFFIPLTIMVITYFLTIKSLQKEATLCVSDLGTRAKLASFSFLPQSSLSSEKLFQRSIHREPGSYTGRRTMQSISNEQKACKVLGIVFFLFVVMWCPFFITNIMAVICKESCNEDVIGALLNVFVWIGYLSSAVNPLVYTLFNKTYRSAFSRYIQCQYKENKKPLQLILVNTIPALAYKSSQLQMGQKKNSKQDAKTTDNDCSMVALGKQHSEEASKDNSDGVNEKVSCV

In the case of `Nc1c2ccccc2nc2ccccc12`, the Potency result in [1], in test [3], in [4], in [5], in [8] and in test [9] was “inactive” throughout. The Potency result in test [10], in test [11], in test [13], in test [14], in test [15] and in test [16] was “inactive” in each case. Further, the Potency in test [2] is 6.03 µM (active) and 6.68 µM (active); in test [6], 11.3 µM (active) and 19.9 µM (active); in test [7], 40.3 µM (active); in test [12] it was 14.7 µM (active) and inactive.

As to `COc1cc(C(=O)N2CCOCC2)cc(OC)c1OC`, the Potency result in [1], in test [2], in test [3], in test [4], in test [5] and in [6] was “inactive” throughout. Further, the Potency entry in [7], in test [9], in test [17], in test [10], in test [11] and in [12] was “inactive” each time. The Potency result in test [13], in test [18], in [19], in [14], in [20] and in [15] was “inactive” each time. The Potency entry in test [16] was “inactive”.

For the molecule `CCN1CCCC(OC(=O)C(c2ccccc2)c2ccccc2)C1` (stereo unspecified), the Potency result in test [1], in test [2], in test [3], in test [4], in [5] and in test [6] was “inactive” each time. The Potency entry in [7], in test [8], in test [17], in [18], in [19] and in test [14] was “inactive” throughout. For the same molecule, in test [20], the Potency result was “inactive”. The Potency in test [10] is 0.163 µM (active); in test [11] it was 0.0756 µM (active); in test [12] it was 4.1 µM (active).

Consider `C=COCCCC`, for which the Potency entry in test [1], in test [2], in test [3], in [4], in [5] and in test [6] was “inactive” each time. The Potency result in test [7], in test [9], in [17], in test [10], in test [11] and in test [12] was “inactive” throughout. Moreover, the Potency entry in [13], in test [18], in test [19], in test [14], in test [20] and in test [15] was “inactive” each time. Further, the Potency result in [16] is “inactive”.

On to `CCOC(=S)SSC(=S)OCC`, for which the Potency result in test [1], in test [3], in test [4], in test [5], in test [6] and in test [7] was “inactive” in each case. The Potency entry in [9], in test [17], in test [10], in [11], in [12] and in test [13] was “inactive” each time. Also, the Potency result in test [18], in [19], in [20], in test [15] and in [16] was “inactive” in each case. Further, in test [2], the Potency is 68.6 µM (active).

Turning to `CCCCCCCCCCCCI`, the Potency result in [1], in test [2], in test [3], in test [4], in test [5] and in [6] was “inactive” throughout. Besides, the Potency entry in test [7], in test [9], in test [17], in [10], in [11] and in [12] was “inactive” in each case. Besides, the Potency result in test [13], in test [18], in test [19], in test [14], in test [20] and in test [16] was “inactive” in each case. Also, the Potency in test [15] was 54.7 µM (active).

For the molecule `Cc1ccccc1OCC1CO1` (stereo unspecified), the Potency entry in test [1], in [2], in [3], in [4], in [5] and in [6] was “inactive” throughout. Moreover, the Potency entry in test [7], in [9], in [17], in [10], in [11] and in test [12] was “inactive” in each case. Besides, the Potency entry in test [13], in test [18], in test [19], in test [14], in [20] and in test [15] was “inactive” throughout. For the same molecule, in test [16], the Potency result was “inactive”.
